# From PubChem BioAssay AID1345082 (National Center for Advancing Translational Sciences (NCATS), 2018)
# Out of some 94,000 compounds screened, about 4,000 (4.3%) were called active. A call without a number means that no potency is given here. Roughly 29% stayed inconclusive and do not appear here. The call rests on the fitted dose curve; in most records, active means well fitted inhibition curve with a large enough effect; inconclusive means small, poorly fitted or top-dose-only effect; inactive means no such curve, though single readings can be large or run the other way. This excerpt belongs to a sample that is enriched for actives.
# Experiment: Cytotoxic Profiling in NIH 3T3 Cell Line of Diverse Libraries Using Quantitative High-Throughput Screening; further: nearly all actives have a fitted effect of over 55% in size
# Details: NIH 3T3 viability, CellTiter-Glo ATP luminescence, 48-72 h; series mostly up to 96.7 µM
# Outline: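 Viability of NIH 3T3 cells after 48 or 72 hr compound treatment at 37 °C was assessed by CellTiter-Glo, with luminescence imaged following a 10 min room-temperature step.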
# Potency means the concentration at half of the fitted maximal effect.
row,SMILES,Potency
1,COc1cccc2c1CCN=C2C[C@H]1CN(C(=O)C(C)(C)C)CC[C@H]1CC(=O)O,inactive
2,CCc1cc(=O)n(CC(=O)Nc2ccccc2F)c(-c2cccc(F)c2)n1,inactive
3,CCCCn1ccnc1C1CCCN(C(=O)c2ccccc2-c2ncn[nH]2)C1 (centres undefined),inactive
4,O=C1Nc2ccccc2CC12CCN2Cc1cncs1 (centres undefined),inactive
5,O=C(NCC1CCOCC1)Nc1cccc(Cl)c1,inactive
6,c1ccc(-c2noc(-c3ccccc3OC3CCNC3)n2)cc1 (centres undefined),12.6 µM (active)
7,Cc1ncnc(N2CCC(Oc3ccc4ccccc4c3)(C(=O)O)CC2)c1C,inactive
8,Cc1oc2c(c1C(=O)NCCN1CCCC1)CN(Cc1ccc(F)cc1)CC2,inactive
9,CC(C)CNC(=O)C1CCCN(c2nccc(Nc3ccccc3F)n2)C1 (centres undefined),44.7 µM (active)
10,CC(C)OCCCNC(=O)C1Cn2cccc2C(=O)N1C (centres undefined),inactive
11,CC(=O)NC1(C)CCN(Cc2cnc(-c3ccc4c(ccn4C)c3)s2)CC1,inactive
12,O=C1CCN(C(=O)Cc2cccc(F)c2)CCCC(c2nc(-c3cccnc3)no2)CCN1 (centres undefined),inactive
13,CCOc1ccccc1C1NC(=O)N(CC(=O)Nc2c(C)cccc2Cl)C2=C1C(=O)OC2 (centres undefined),inactive
14,CC(=O)N1CCN(C(=O)c2cc(-c3cccc(F)c3)nc3c2cnn3C)CC1,inactive
15,O=C([C@@H]1C[C@H](F)CN1C(=O)Cc1ccccc1Cl)N1CCCCC1,inactive
16,COc1ccccc1-c1onc(C)c1C(=O)NCCC(c1ccccc1)c1ccccc1,31.6 µM (active)
17,Cn1ncc2c(C(=O)NCc3cccnc3)cc(C(C)(C)C)nc21,44.7 µM (active)
18,CC(C)N(C)Cc1nnnn1CC(=O)NCc1ccc2nonc2c1,inactive
19,CC(=O)c1cccc(NC(=O)Cn2c(-c3ccc(Cl)cc3)nc(C)cc2=O)c1,inactive
20,Cn1ncc2c(C(=O)NCC(F)(F)F)cc(-c3ccc(C(F)(F)F)cc3)nc21,inactive
21,CCNC(=O)N[C@H]1CC[C@]2(C)CC[C@@H]([C@H](C)C(=O)NCc3ccco3)[C@H](O)[C@H]2[C@@H]1C,inactive
22,Cc1noc(CC2CCOC3(CCN(C(=O)c4ccc(C#N)cc4)CC3)C2)n1 (centres undefined),inactive
23,O=[S+]([O-])(c1ccccc1)N1CCCC2(CC(c3ccccn3)=NO2)C1 (centres undefined),inactive
24,CN1Cc2c(cc(N3CCOCC3)nc2-c2cccc(F)c2)C1=O,8.91 µM (active)

row,SMILES,Potency
1,COc1cc(C)c(CN2CCN3C(=O)CNC(=O)C3C2)cc1C(C)C (centres undefined),inactive
2,Cc1ccc(CN2CCOC[C@H]2c2ncc(-c3cccc(F)c3)[nH]2)cc1,79.4 µM (active)
3,COc1ccc(CNC(=O)[C@H]2O[C@H](CCN3CCN(C)CC3)CC[C@@H]2O)cc1,inactive
4,COc1ccc(CNC(=O)C[C@@H]2CCNC[C@@H]2Cc2cc(-c3ccc(C(C)(C)C)cc3)on2)cc1OC,25.1 µM (active)
5,COc1ccc(-c2cc(-c3cnc4[nH]ccc4c3)cn3cncc23)cn1,39.8 µM (active)
6,Cc1cccc(C)c1-c1nc(C(=O)N2CCN(c3ncccn3)CC2)n2ccccc12,39.8 µM (active)
7,CC(=O)N1CCN(C(=O)C[C@@H]2c3nc(NC(=O)c4cccs4)sc3C[C@@H]3[C@](C)(CO)[C@H](O)CC[C@]32C)CC1,inactive
8,Cc1ccc(-c2ccccc2CN2CCN([S+](=O)([O-])c3cccc(C(F)(F)F)c3)CC2)cc1Cl,inactive
9,C=CCN(C)C(=O)[C@@H](C)C1CC[C@@]2(C)Cc3sc(Nc4c(Cl)cccc4Cl)nc3[C@@H](C)[C@@H]2[C@H]1O (some centres undefined),44.7 µM (active)
10,C[S+](=O)([O-])N1Cc2ccccc2OC2(CCN(C(=O)Cc3cccc(O)c3)CC2)C1,inactive
11,COc1ccc(OCC2(C)COc3ccc(C(=O)Nc4cccnc4)cc3N2)cc1 (centres undefined),44.7 µM (active)
12,OC[C@@H]1O[C@H](CNC2CCOCC2)[C@H](N2CCc3ccccc3C2)[C@@H]1O,inactive
13,COc1cccc(-c2ccc(C(=O)N3CCC(NC(=O)Cc4ccc(F)cc4)CC3)cc2)c1,39.8 µM (active)
14,O=C(c1ccc2cc[nH]c2c1)N1CCCN(c2cc(-c3ccc(Cl)cc3)[nH]n2)CC1,39.8 µM (active)
15,CC1=C[C@@H](CN2CCOCC2)[C@H](C(C)C)C[C@H]1Cc1nnc(-c2ccc([N+](=O)[O-])cc2)o1,35.5 µM (active)
16,O=C(c1cccnc1)N1CCN(c2cc(-c3ccccc3)[nH]n2)CC1,inactive
17,COCCN1C(=O)c2cccn2CC1CNC(=O)c1cc2ccccc2[nH]1 (centres undefined),inactive
18,COc1cccc(-c2cc(C(=O)Nc3cccc(F)c3)c3cnn(C)c3n2)c1,inactive
19,O=C(c1cccc(F)c1)N1CCCC(CN2CCOCC2)CC1 (centres undefined),inactive
20,Cn1cnnc1CC1CCCN(C(=O)c2ccsc2)C1 (centres undefined),inactive
21,CC(C)CN1C(=O)c2cccn2CC1C(=O)NCC1CCN(Cc2cccc(F)c2)CC1 (centres undefined),inactive
22,O=C(NC1CCCN(Cc2ccc(-c3cncnc3)cc2)C1)C1CCCC1 (centres undefined),inactive
23,Cc1cccc(C)c1-c1nc(C(=O)NCc2ccc(F)cc2)n2ccccc12,inactive
24,COc1ccc(S(=O)(=O)N2CCCC(Cn3cnc4cccnc43)C2)cc1 (centres undefined),inactive

row,SMILES,Potency
1,COc1cccc(NC(=O)c2c(OC)cc(=O)n3c2CCCC3)c1,inactive
2,COc1cccc(CN2C(=O)OC3(CCN(C(=O)c4scnc4C)CC3)C2(C)c2cccnc2)c1 (centres undefined),31.6 µM (active)
3,N[C@H]1CCN2C(=O)c3cc(-c4ccc(F)cc4F)ccc3NC(=O)[C@H]12,112 µM (active)
4,Cc1nn2c(c1-c1ccccc1-c1ccccc1)N(CC1CC1)CCC2,3.16 µM (active)
5,O=C(NCCCc1ccccc1)C1CCc2nnc(-c3cccc(C(F)(F)F)c3)n21 (centres undefined),inactive
6,C=CCC1(C(=O)O)CCCN(Cc2cn[nH]c2C(=O)O)C1 (centres undefined),inactive
7,CC(=O)N1C[C@@H]2CCCN3CCC[C@@H]([C@H]23)[C@H]1CCCC(=O)NCc1cc(F)cc(F)c1,inactive
8,COc1ccccc1C(=O)N1CCc2nnc([C@@H]3C[C@@H](O)CN3C)n2CC1,inactive
9,O=C(c1ccc(Cl)cc1)N1CCCN(CCn2nc3n(c2=O)CCCC3)CC1,inactive
10,COc1cccc(CNC(=O)c2cc(-c3ccc(Cl)nc3)nc3c2cnn3C)c1,inactive
11,Cc1nc(C(=O)N2CC[C@H](N3CCN(C)CC3)[C@H](CCCO)C2)cs1,inactive
12,O=c1[nH]c(C2CCN(Cc3ccccc3)CC2)nc2ccc(F)cc12,inactive
13,Cc1ccc(CN2CCC3(Cc4ccccc4CNC3=O)C2)cc1 (centres undefined),inactive
14,CN1C(=O)CC[C@]2(C(=O)NCC3CCCCC3)CCCC[C@@H]12,inactive
15,O=C(c1cn2cc(Cl)ccc2n1)N1CCc2nc(-c3ccccc3)[nH]c2C1,inactive
16,COc1ccc(C(=O)NCc2nnc3ccc(-c4ccc(C)cc4)nn23)cc1F,inactive
17,Cc1oc2ccn(Cc3ccccc3F)c(=O)c2c1C(=O)NCCCN1CCCCC1C (centres undefined),39.8 µM (active)
18,Cn1cnc(S(=O)(=O)N[C@H]2CCN(C(=O)c3ccco3)[C@H](C(=O)N[C@@H](Cc3cccs3)C(N)=O)C2)c1,inactive
19,COc1ccc2nc(C[C@@H]3C[C@@H](C(C)C)[C@H](CNC(=O)CC(C)(C)CC(=O)O)C=C3C)[nH]c2c1,inactive
20,Cc1cn2nc(C(=O)Nc3ccc(F)cc3F)cc2c(N(C)Cc2ccccc2)n1,inactive
21,CN1CCC(NC(=O)C2CCCN(S(=O)(=O)c3ccccc3)CCC(=O)NCC2)CC1 (centres undefined),inactive
22,O=C(NCCc1ccccn1)c1ccc2c(c1)OCCN(c1ccccc1)C2,inactive
23,CCn1ncnc1CN1CCC2(CC1)CC(C(=O)O)N(C(C)=O)C2 (centres undefined),inactive
24,O=C(CN1CCC2(CC1)NC(=O)CC2C(=O)O)NCCc1ccc(F)cc1 (centres undefined),inactive

row,SMILES,Potency
1,CCN1C(=O)C2CC3(CCN(C(=O)c4cc5ccccc5[nH]4)CC3)CN2C1=O (centres undefined),inactive
2,Cc1ccc2nc3n(c2c1)[C@@H](CNC(=O)c1ccc(C#N)cc1)COC3,89.1 µM (active)
3,O=C(C1CCCCC1)N1CCCC(n2cc(-c3nc(-c4ccccc4)no3)nn2)C1 (centres undefined),inactive
4,Cc1ccccc1S(=O)(=O)N1C[C@@H]2CCCN3CCC[C@@H]([C@H]23)[C@H]1CCCC(=O)N1CCOCC1,inactive
5,COc1cccc(-c2ccc(CN3CCCC(NC(=O)NC4CCCC4)C3)cc2)c1 (centres undefined),inactive
6,CC1=C[C@@H](CC#N)[C@H](C(C)C)C[C@H]1CC(=O)N1CCN(C)CC1,inactive
7,OC[C@@H]1O[C@H](CNC2CCOCC2)[C@H](N2CCCC2)[C@@H]1O,inactive
8,COCCNC(=O)C[C@@H]1C[C@H]2O[C@H](CNC3CCN(C)CC3)[C@@H](O)[C@H]2O1,inactive
9,Cc1ncc(C(=O)N2C[C@@H](C(=O)O)[C@H](c3ccc4c(c3)OCO4)C2)c(C)n1,inactive
10,CCn1ncc(N2CCCC(CC(=O)NCc3cccnc3)C2)cc1=O (centres undefined),inactive
11,COc1cc(SC)ccc1C(=O)N[C@@H]1C=C(C(=O)N[C@@H](Cc2cccs2)C(N)=O)C[C@@H](O)[C@@H]1O,inactive
12,CCOc1ccccc1C1NC(=O)N(CC(=O)Nc2ccc(C)c(C)c2)C2=C1C(=O)OC2 (centres undefined),inactive
13,Cc1ccc(C2Cn3nnc(C(=O)N4CCC(C(=O)NCc5cccnc5)CC4)c3CO2)cc1 (centres undefined),inactive
14,Cc1nc2scc(CC(=O)NC(C)C)n2c(=O)c1-c1cc(C)n(-c2cccc(Cl)c2)n1,inactive
15,Cc1cc(C)c(-c2nc3ncccc3[nH]2)[nH]1,inactive
16,CNC(=O)[C@@H]1CN(C(=O)c2n[nH]c3ccccc23)C[C@H]1COC,inactive
17,COc1ccc(OCC2CCN(CC3(O)CCCNC3)CC2)cc1 (centres undefined),44.7 µM (active)
18,Cc1nc(CCNc2nccc(-c3cccnc3)n2)nc2c1CCCC2,inactive
19,Cc1ccccc1CNC[C@H]1O[C@@H]2C[C@@H](CC(=O)NC(C)C)O[C@@H]2[C@@H]1O,inactive
20,CC(NC(=O)c1ccc(CN2C(=O)NC3(CCOCC3)C2=O)cc1)c1ccccc1 (centres undefined),inactive
21,O=C(O)C[C@@H]1CCN(C(=O)C(=O)O)C[C@@H]1CC1=NCCc2cc(F)ccc21,inactive
22,O=C1NCc2ccccc2CC12CCN(CC1CCCCC1)C2 (centres undefined),inactive
